From publication PMC7819943, “Rice protein-binding microarrays: a tool to detect cis-acting elements near promoter regions in rice”
The full ranking holds about 68,000 sequences; the median of “fluorescence intensity (a.u.)” is about 9,100, and the highest 2% start at about 16,000. The full list was thinned out, with the highest values kept by preference.

target: OsWRKY34 (Oryza sativa, UniProt Q0JBA9 1-250); experiment: protein-binding microarray (RPBM); PBS, 2% BSA, 51.3 ng/ul salmon testes DNA, 50 uM zinc acetate, 200 nM TF, 25 C, 1 h; high values mean tight binding; details: protein: recombinant; tags: N-terminal polyhistidine and DsRed monomer fusion (pET32a); label: CyDye5-dUTP incorporated in the synthesized complementary strand; 3' TTTTT single-stranded linker to array surface; dsDNA, one strand shown
Procedure, shortened: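 Transcription factors were each fused at the N-terminus to a polyhistidine tag plus DsRed and expressed in E. coli BL21-CodonPlus before Ni–NTA purification. Binding to a double-stranded custom Agilent array was carried out with 200 nM protein at 25 °C for 1 h in PBS, 2% BSA, salmon testes DNA and 50 µM zinc acetate. The binding signal is per-feature fluorescence intensity, in arbitrary units, on an Axon 4000B scanner.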

Chain of OsWRKY34 (Q0JBA9 entry or part of it): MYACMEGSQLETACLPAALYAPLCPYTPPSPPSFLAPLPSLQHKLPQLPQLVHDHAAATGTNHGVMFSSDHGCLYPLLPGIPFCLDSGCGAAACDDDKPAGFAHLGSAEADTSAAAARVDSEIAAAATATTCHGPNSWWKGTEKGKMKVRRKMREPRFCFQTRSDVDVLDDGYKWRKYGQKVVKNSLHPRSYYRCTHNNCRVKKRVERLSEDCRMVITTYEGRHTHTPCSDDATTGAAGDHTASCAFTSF

Q: “CCTTTTGTCAGTCTAGCCAAAGATCTAGGATCTTCAACACCGGAGTCACCTAGTGCAG” was tested. Which binding signal did it give?
A: 8100 fluorescence intensity (a.u.)

Q: With “GTGCAGCAATCATCTCGTCCACCTCACCTTACCCGAAACCCGGAGTCACCTAGTGCAG” as the sequence, how does the binding signal read?
A: 8340 fluorescence intensity (a.u.)

Q: How did the binding signal turn out when “TAAGATAAACGGTCAAACATTTGCTAAAAAGTCAACGGTGCGGAGTCACCTAGTGCAG” was run?
A: 17300 fluorescence intensity (a.u.)

Q: With “TTTCGATTGTTGTTTATTTTCCAGCATTAGTTTTTAAATCCGGAGTCACCTAGTGCAG” as the sequence, how does the binding signal read?
A: 8320 fluorescence intensity (a.u.)

Q: For “TGTTTGACGCCGTTGACTTTTTAACACATGTTTGACCGTTCGGAGTCACCTAGTGCAG”, which binding signal is on record?
A: 41700 fluorescence intensity (a.u.)

Q: “GCCCCATCCACCGCACCACACGTCTCTTTTTTTCGCGACTCGGAGTCACCTAGTGCAG” was tested. Which binding signal did it give?
A: 14600 fluorescence intensity (a.u.)

Q: “AATCGCCGTTCTAGCTTTTTGGTCTTGGTCTTTTTTTATCCGGAGTCACCTAGTGCAG” was tested. Which binding signal did it give?
A: 21400 fluorescence intensity (a.u.)

Q: How did the binding signal turn out when “CATACTGTTCCACTCGCCCTCGTTTTCTCCGCCACCGAGCCGGAGTCACCTAGTGCAG” was run?
A: 8450 fluorescence intensity (a.u.)

Q: For “GTTATAGCGCATCTATCAATCGTACTAAATTTCATTGTCCCGGAGTCACCTAGTGCAG”, which binding signal is on record?
A: 8450 fluorescence intensity (a.u.)

Q: “CCCTCTTCTCCTTTGCTTGGTCTCGTTTCGTCGCTGTCGTCGGAGTCACCTAGTGCAG” was tested. Which binding signal did it give?
A: 8260 fluorescence intensity (a.u.)

Q: For “CCGAAGCGTCATCGCCGGTGGCCGTATCTTCTGCGTTGACCGGAGTCACCTAGTGCAG”, which binding signal is on record?
A: 15300 fluorescence intensity (a.u.)

Q: With “CGAGAGAGAGAGGGGAGGGTTTTGGGTTGTGCTTAGGTTTCGGAGTCACCTAGTGCAG” as the sequence, how does the binding signal read?
A: 13100 fluorescence intensity (a.u.)

Q: “AGGTAATCATATTGTTGTTATTCGTGGATGGGGTGGGCTCCGGAGTCACCTAGTGCAG” was tested. Which binding signal did it give?
A: 16400 fluorescence intensity (a.u.)

Q: How did the binding signal turn out when “TGACAGCGGTAGATGTGGGTGGTGGTGGGAGGGGAGGATGCGGAGTCACCTAGTGCAG” was run?
A: 16200 fluorescence intensity (a.u.)

Q: Which binding signal does the source give for “GTCTAGTATAAATCAACGCCACACCACTTGCCTAGTCATCCGGAGTCACCTAGTGCAG” here?
A: 8070 fluorescence intensity (a.u.)

Q: How did the binding signal turn out when “CAATGCACTGTTCATCTTCAGTAGTTATGTTTTCTCAGTGCGGAGTCACCTAGTGCAG” was run?
A: 10400 fluorescence intensity (a.u.)

Q: With “TGTGCCGTGACTCGATGTGCTCCTCCATCTCTTGCTGCAACGGAGTCACCTAGTGCAG” as the sequence, how does the binding signal read?
A: 8170 fluorescence intensity (a.u.)

Q: Which binding signal does the source give for “GGAGAGGAGTGAGGAGGGATTGTGAGGTGGGGTCGGGGTGCGGAGTCACCTAGTGCAG” here?
A: 9030 fluorescence intensity (a.u.)

Q: “CCACGCCACGCGCCGCTCTCACTCGGTCACTCTCACTCTTCGGAGTCACCTAGTGCAG” was tested. Which binding signal did it give?
A: 9750 fluorescence intensity (a.u.)

Q: For “ATCACCTTGCTCGATCGCCTCCGTTGTTTTGCACTAAATTCGGAGTCACCTAGTGCAG”, which binding signal is on record?
A: 8620 fluorescence intensity (a.u.)

Q: “CGTTTTTTAATAGATGACGCCATTGACTTTTTCTCACATACGGAGTCACCTAGTGCAG” was tested. Which binding signal did it give?
A: 11000 fluorescence intensity (a.u.)

Q: For “GGGTGTGTAAGGGTAGGTGGAGGGGTGGGTGATGCGAGATCGGAGTCACCTAGTGCAG”, which binding signal is on record?
A: 20400 fluorescence intensity (a.u.)

Q: Which binding signal does the source give for “TGGGTTTTATTTTCCCATTCTTTCGAGCTATTTTGACGGACGGAGTCACCTAGTGCAG” here?
A: 8220 fluorescence intensity (a.u.)

Q: With “CTGTAGTGTTGCTTGGTTTCTCTTTTTTGCCTCTTCACGGCGGAGTCACCTAGTGCAG” as the sequence, how does the binding signal read?
A: 13200 fluorescence intensity (a.u.)

Q: For “ACCGGCTCTCTAATCCTTAAATTCTGGCTTTGCTGCTAGTCGGAGTCACCTAGTGCAG”, which binding signal is on record?
A: 9240 fluorescence intensity (a.u.)

Q: How did the binding signal turn out when “TTCATATTCTTTTTTTTTTCGAGGTCATACTTTTTAATTCCGGAGTCACCTAGTGCAG” was run?
A: 12200 fluorescence intensity (a.u.)

Q: How did the binding signal turn out when “GGGGAAGGAGAAGAGGAAGGAGAGGGGAGGAGGAGGAGGGCGGAGTCACCTAGTGCAG” was run?
A: 8870 fluorescence intensity (a.u.)

Q: How did the binding signal turn out when “GTGTTTTTTCTTCATTTGTCCCGTAATAAATTTATTTTTTCGGAGTCACCTAGTGCAG” was run?
A: 12500 fluorescence intensity (a.u.)

Q: “ATCCACTTATATATACACACATTTGTAATTTGTATCTATACGGAGTCACCTAGTGCAG” was tested. Which binding signal did it give?
A: 8270 fluorescence intensity (a.u.)

Q: Which binding signal does the source give for “GCTGTGGGTAGGCCGGCGCCGCCGGCCGACGGGTGGGGAGCGGAGTCACCTAGTGCAG” here?
A: 8420 fluorescence intensity (a.u.)

Q: With “ACCAGTTAATGTACATTTGCAATTATATTTTGTTATTTTTCGGAGTCACCTAGTGCAG” as the sequence, how does the binding signal read?
A: 8230 fluorescence intensity (a.u.)

Q: With “GAGGTAGTGGTTTAGAGGAGGAGGCGGAGAAGAGGAGGGACGGAGTCACCTAGTGCAG” as the sequence, how does the binding signal read?
A: 9020 fluorescence intensity (a.u.)

Q: How did the binding signal turn out when “TTCTCCTATCTTCAACATTTGCTTTGTTACGTTTTTGACTCGGAGTCACCTAGTGCAG” was run?
A: 9560 fluorescence intensity (a.u.)

Q: Which binding signal does the source give for “CATGTTAATTTTCTACTACAGCTTAGGTTGATGCTATGTTCGGAGTCACCTAGTGCAG” here?
A: 8270 fluorescence intensity (a.u.)

Q: With “CCTCGGCTCCCATCCACTACCGTTTGCTACTCCGGCGCCGCGGAGTCACCTAGTGCAG” as the sequence, how does the binding signal read?
A: 10600 fluorescence intensity (a.u.)

Q: “AGGAGGGCGGAGGAGGTGGTGGTGGTGGTGGTGGAGAGAGCGGAGTCACCTAGTGCAG” was tested. Which binding signal did it give?
A: 25700 fluorescence intensity (a.u.)

Q: Which binding signal does the source give for “CTGACATGCGTCGCCATTGACTTTCGCCGCCGCCGCCGCGCGGAGTCACCTAGTGCAG” here?
A: 9140 fluorescence intensity (a.u.)

Q: Which binding signal does the source give for “GGCTCAACAAATAATGTGAAGATCTCTCATTTTCATTTTCCGGAGTCACCTAGTGCAG” here?
A: 8050 fluorescence intensity (a.u.)

Q: For “GAAGTTAGGGTTTGAGGGTTTGGTTCCGGAGGGTAGGGTCCGGAGTCACCTAGTGCAG”, which binding signal is on record?
A: 9850 fluorescence intensity (a.u.)

Q: With “CTCTCCTCTCCGGTCATCTCATATATACGTATCTATATCGCGGAGTCACCTAGTGCAG” as the sequence, how does the binding signal read?
A: 8520 fluorescence intensity (a.u.)

Q: For “GACGTGGCTATGGGTGGGCGTTGCGAGCCGGCATTTTATACGGAGTCACCTAGTGCAG”, which binding signal is on record?
A: 16400 fluorescence intensity (a.u.)

Q: Which binding signal does the source give for “ATCCAGTGAGCTCGAGGCTTCCCATCTATCCGCCGTTGGTCGGAGTCACCTAGTGCAG” here?
A: 8260 fluorescence intensity (a.u.)

Q: For “TCTTACTCTCTCCATCCCAAAATGTTTGACGCCGTTGACTCGGAGTCACCTAGTGCAG”, which binding signal is on record?
A: 13400 fluorescence intensity (a.u.)

Q: “TACTACTGTACTACTCTCAGTCTCTCGGCTTCTAGACTAGCGGAGTCACCTAGTGCAG” was tested. Which binding signal did it give?
A: 8600 fluorescence intensity (a.u.)
